Measurements as given in article PMC5540273 (PLoS ONE, 2017).

How the values were obtained:
Settings in all cases: concentration: 1 μM,replicates: in singlicate; n = 1
CDK8 = test system: CDK8
CDK9 = test system: CDK9
CDKL1 = test system: CDKL1
CDKL2 = test system: CDKL2
CDKL3 = test system: CDKL3
CDKL5 = test system: CDKL5
CHEK1 = test system: CHEK1
CHEK2 = test system: CHEK2
CIT = test system: CIT
CLK1 = test system: CLK1
CLK2 = test system: CLK2
CLK3 = test system: CLK3
CLK4 = test system: CLK4
CSF1R-autoinhibited = test system: CSF1R-autoinhibited
CSF1R = test system: CSF1R
CSK = test system: CSK
CSNK1A1L = test system: CSNK1A1L
CSNK1A1 = test system: CSNK1A1
CSNK1D = test system: CSNK1D
CSNK1E = test system: CSNK1E
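Also: KINOMEscan kinase panel screen.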

SMILES	%Inh (CDK8) [%]	%Inh (CDK9) [%]	%Inh (CDKL1) [%]	%Inh (CDKL2) [%]	%Inh (CDKL3) [%]	%Inh (CDKL5) [%]	%Inh (CHEK1) [%]	%Inh (CHEK2) [%]	%Inh (CIT) [%]	%Inh (CLK1) [%]	%Inh (CLK2) [%]	%Inh (CLK3) [%]	%Inh (CLK4) [%]	%Inh (CSF1R-autoinhibited) [%]	%Inh (CSF1R) [%]	%Inh (CSK) [%]	%Inh (CSNK1A1L) [%]	%Inh (CSNK1A1) [%]	%Inh (CSNK1D) [%]	%Inh (CSNK1E) [%]
Cn1ccc2ncnc(Oc3ccc(NC(=O)Nc4cccc(C(F)(F)F)c4)c(Cl)c3)c21	95.9	2	29	8	6	0	0	0	57	0	1	0	0	18	99.5	15	0	0	0	0
CC(=O)c1c(-c2ccncc2)[nH]c(-c2ccncc2)c1C [GW493036]	0	87	0	43	16	35	83	0	100	99.8	82	65	96.1	19	12	8	79	93.4	93.7	90
CSc1nccc(-c2c(-c3ccc(F)cc3)ncn2CCCN2CCOCC2)n1.Cl [SB-217146]	1	0	36	10	0	11	0	0	0	0	0	0	18	0	0	0	0	6	54	10
CS(=O)c1ccc(-c2coc3ccc(-c4n[nH]c(=O)o4)cc23)cc1 (stereo not shown)	91.1	0	10	0	12	0	0	42	0	20	25	3	33	10	4	0	7	7	0	0
CCn1c(-c2nonc2N)nc2cncc(Br)c21 [SB-738004]	50	4	2	0	0	0	0	41	0	22	77	9	37	95.1	5	11	0	12	13	19
Cc1ccc2c(-c3ccnc(Nc4ccc(C(F)(F)F)cc4)n3)cnn2n1 [GW819776]	36	23	39	69	77	61	0	0	19	83	72	31	67	0	11	0	0	7	31	19
Cl.Cl.NC[C@H](CC1CCCCC1)NC(=O)c1ccc(-c2ccnc3[nH]ccc23)s1 [GSK1581428]	11	39	23	51	89	44	96.8	27	99	85	82	63	90	0	85	0	69	77	80	82
O=C(Nc1ccc(Oc2ccc3nc(NC(=O)C4CC4)cn3n2)c(F)c1)c1cccn(-c2ccccc2)c1=O	63	6	45	74	25	0	0	0	30	1	0	0	0	0	100	0	15	39	0	0
Cc1nnc(-c2ccc3occ(-c4ccc(S(C)=O)cc4)c3n2)o1 (stereo not shown)	0	0	24	0	0	0	0	1	0	0	19	0	0	0	1	0	6	0	0	0
O=C(Nc1cccc(C(F)(F)F)c1)c1cccc(Oc2ccc3nccn3n2)c1	0	0	14	18	0	3	0	0	13	7	0	0	4	16	100	0	0	0	11	0
O=C(Nc1ccccc1)c1cccc(Oc2ccc3nccn3n2)c1	0	94.6	0	20	0	0	0	0	32	0	20	0	0	0	81	0	0	0	0	0
Cn1ccc2ncnc(Oc3ccc(NC(=O)Nc4ccnc(C(F)(F)F)c4)c(Cl)c3)c21	95.5	0	34	3	0	19	0	2	18	0	0	0	0	6	92.3	0	16	0	0	0
Cn1ccc2ncnc(Oc3ccc(NC(=O)Nc4cnn(C(C)(C)C)c4)c(Cl)c3)c21	97.1	0	21	10	19	26	3	0	39	0	12	5	9	28	99.9	0	0	0	0	2
COc1cccc(CNC(=O)NC2CCN(c3ccnc(Nc4cc(OC)c(OC)c(OC)c4)n3)C2)c1 (stereo not shown) [GSK1379765]	29	0	13	22	0	0	0	14	28	21	0	0	16	29	15	20	16	0	14	18
CN(c1cccc(CNc2nc(Nc3ccc4c(c3)CC(=O)N4)ncc2C(F)(F)F)c1)S(C)(=O)=O	0	6	44	55	7	0	0	0	30	63	26	16	47	31	15	0	0	0	7	18
CN1CCN(CCNc2nc3cc(Oc4ccc(NC(=O)Nc5cc(C(F)(F)F)ccc5F)cc4)ccc3[nH]2)CC1.Cl.Cl [GW768504]	55	0	3	56	43	0	0	3	67	2	0	0	14	0	60	0	0	19	0	6
C[C@@H]1CNc2c(sc3ccc4nc(-c5ccc(O)cc5)ccc4c23)C(=O)N1	63	67	15	0	5	0	0	54	54	97.3	98.2	50	95.7	7	4	0	84	95.4	63	55
CC(C)c1nc(-c2cccc(NS(=O)(=O)c3ccccc3)c2)c(-c2ccnc(Nc3ccc4c(c3)CN(C)CC4)n2)s1 [GSK1649598]	0	60	0	100	37	99	5	24	84	30	10	24	0	0	89	97.6	88	87	86	98.6
CC(=O)Nc1nc2cnc(Nc3cc(NC(=O)c4cccc(CC(C)(C)C#N)c4)ccc3C)nc2s1	67	10	50	99.5	41	0	0	28	68	0	0	0	7	28	99.7	7	11	31	6	0
Cc1ccc(Nc2ccnc(Nc3ccc4c(c3)CS(=O)(=O)C4)n2)cc1O.Cl [GW579362]	38	37	36	41	0	0	0	14	69	81	16	82	81	76	97.5	48	8	0	3	21
O=C1NCCc2[nH]c(-c3ccncc3)cc21	19	97.9	5	7	2	29	0	31	99.7	99.5	94.8	32	94.6	0	5	10	73	95.7	96.6	98.1

SMILES	%Inh (CDK8) [%]	%Inh (CDK9) [%]	%Inh (CDKL1) [%]	%Inh (CDKL2) [%]	%Inh (CDKL3) [%]	%Inh (CDKL5) [%]	%Inh (CHEK1) [%]	%Inh (CHEK2) [%]	%Inh (CIT) [%]	%Inh (CLK1) [%]	%Inh (CLK2) [%]	%Inh (CLK3) [%]	%Inh (CLK4) [%]	%Inh (CSF1R-autoinhibited) [%]	%Inh (CSF1R) [%]	%Inh (CSK) [%]	%Inh (CSNK1A1L) [%]	%Inh (CSNK1A1) [%]	%Inh (CSNK1D) [%]	%Inh (CSNK1E) [%]
CC(C)S(=O)(=O)N1CCN(Cc2ccc3c(c2)nc(NC(=O)c2ccsc2)n3C[C@H](O)c2ccccc2)CC1 [GW635815]	15	0	8	6	0	0	0	32	98.4	98.5	91.9	79	95.5	45	68	13	68	60	56	71
CC(C(=O)NC1CCN(c2ccnc(Nc3ccc(F)cc3)n2)C1)c1ccc(Cl)cc1 (stereo not shown) [GSK1379713]	23	0	0	1	0	0	15	0	28	15	0	0	8	0	0	0	3	22	0	3
Cc1cccc2c(-c3ccncc3)c(-c3ccc(F)cc3)nn12.Cl [GW461487]	25	0	12	8	0	0	0	0	90	17	0	3	0	4	0	0	22	51	93.3	84
Cn1cc(-c2cccc3c(N)c(C(N)=O)nnc23)cn1	33	0	32	12	7	0	0	0	10	74	78	20	75	0	0	19	21	72	32	25
CCOC(=O)N1CCC(n2cnc(-c3ccc(F)cc3)c2-c2ccnc(N)n2)CC1 [SB-219952]	22	0	7	0	30	13	0	2	41	0	0	2	2	22	70	11	74	97.8	94.8	99.7
C[C@@H]1CCN(C(=O)N2CCCC2)C[C@@H]1N(C)c1ncnc2[nH]ccc12	24	0	24	11	0	5	9	0	13	4	8	0	24	0	0	0	0	27	0	13
Nc1nccc(-c2ccc3c(N)n[nH]c3c2)n1 [GSK1034945]	13	2	10	18	30	0	0	58	54	98	88	44	95.3	0	0	0	5	0	17	29
Cn1ccc2ncnc(Oc3ccc(NC(=O)Nc4cccc(C(F)(F)F)c4)c(F)c3)c21	100	24	62	45	7	0	0	1	78	13	9	4	0	0	99.9	0	0	39	22	13
O=C(NCC1CC1)c1ccc(-c2cc(C(=O)NC3CC3)ccc2F)cc1 [GW810445]	62	0	0	0	28	0	0	0	25	0	15	0	0	8	0	0	0	0	0	0
C[C@@H](Oc1cc(-n2cnc3cc(-c4ccncc4)ccc32)sc1C(N)=O)c1ccccc1Cl [GSK479719]	12	4	21	33	0	0	4	0	24	73	28	5	68	0	29	0	15	0	17	8
Cc1ccc(C(=O)Nc2ccc(Oc3ccc4nc(NC(=O)C5CC5)cn4c3)c(F)c2)c(=O)n1-c1ccccc1	87	0	41	99.6	0	0	0	0	36	0	5	2	0	0	100	24	0	29	0	0
CC(=O)Nc1ccc(-c2cc3ncnc(SCC(=O)O)c3s2)cc1	0	85	16	0	26	18	1	26	0	31	53	9	32	41	48	12	5	33	4	0
NC(=O)Nc1sc(-c2ccc(F)cc2)cc1C(N)=O [GW789449]	46	0	27	17	10	0	0	69	27	9	0	15	0	39	77	6	5	35	55	40
Cc1ccn2nc(-c3ccc(F)cc3)c(-c3ccncc3)c2c1.Cl [GW457859]	12	0	23	28	0	0	0	43	100	22	0	1	55	25	9	0	35	92.5	96.3	99.6
O=c1[nH]cc(-c2ccc(O)cc2)c2sc(-c3ccncc3)cc12 [GSK1033723]	27	6	7	9	0	0	0	10	45	95.7	67	19	95.9	2	25	5	13	57	41	46
FC(F)(F)c1cc(Br)cc(Nc2nccc(-c3cnn4ncccc34)n2)c1 [GW810578]	2	97.8	47	96.2	97.4	95.3	0	17	6	99.2	95.6	79	85	0	61	17	68	58	91.9	75
Cl.Nc1n[nH]c2cc(-c3ccccn3)ccc12 [GSK2189892]	13	7	4	24	0	0	18	0	25	23	0	18	31	0	8	0	0	0	0	21
CCn1c(-c2nonc2N)nc2cncc(CNC3CCNCC3)c21.Cl [SB-747651]	24	0	0	20	0	0	48	0	24	31	17	7	56	0	10	0	19	0	26	21
COC(=O)c1cccc(NC(=O)NC2CCN(c3ccnc(Nc4cc(OC)c(OC)c(OC)c4)n3)C2)c1 (stereo not shown) [GSK1379767]	56	1	14	67	0	0	0	58	10	0	0	0	8	34	26	0	0	28	0	13
CN(c1ccc2c(c1)nc(NCc1ccc(F)cc1)n2C)c1ccnc(Nc2ccc(CS(C)(=O)=O)cc2)n1.Cl [GW813244]	2	57	30	40	20	0	0	0	86	13	46	0	17	62	100	0	5	28	10	0
